Laboratory results published in PubChem BioAssay (EPA / NIEHS).
Several values for one entry are separate records, joined by “and”; a condition that tells them apart may be missing. Equal entries are not always repeated. Inconclusive results are not listed. Activity calls are given as the source filed them. Rule for the calls, unless noted: active = hit-call score of the fitted dose curve at least 0.9, where 1 is the maximum; inactive = score below 0.9.

Columns and labels:
[1] = molecular target: Glucocorticoid receptor (Homo sapiens) (UniProt P04150); test: ATG_GR_TRANS: Attagene TRANS-FACTORIAL HepG2 Assay for human Glucocorticoid Receptor (GR) (AID 2282978; active = hit-call score of the fitted dose curve at least 0.9, where 1 is the maximum;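 note: activators score as hits since higher reporter transcript over DMSO is fitted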); conditions: HepG2 Attagene TRANS GR reporter, mRNA transcription
In short: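 Exogenous NR-GAL4 fusion activity was assessed through induced GAL4-UAS reporter transcripts in transfected human HepG2 cells, quantified after 24 h by RT-PCR and fluorescent capillary electrophoresis with DMSO as baseline.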

[2] = molecular target: Bile acid receptor (Homo sapiens) (UniProt Q96RI1); test: ATG_FXR_TRANS: Attagene TRANS-FACTORIAL HepG2 Assay for Farnesoid X Receptor (FXR) (AID 2282979; active = hit-call score of the fitted dose curve at least 0.9, where 1 is the maximum;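 note: hits raise reporter mRNA above DMSO so AC50 marks FXR activation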); conditions: HepG2 Attagene TRANS FXR-GAL4 reporter transcription
In short: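 Read-out: fluorescent reporter transcripts quantified by capillary electrophoresis after RT-PCR of total RNA. Source cells were HepG2 transiently carrying chimeric NR-GAL4 plus GAL4-UAS reporter units, dosed 24 h. Activity fitted upward relative to DMSO baseline.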

[3] = molecular target: Oxysterols receptor LXR-alpha (Homo sapiens) (UniProt Q13133); test: ATG_LXRa_TRANS: Attagene TRANS-FACTORIAL HepG2 Assay for human Liver X Receptor alpha (LXRa) (AID 2282980; active = hit-call score of the fitted dose curve at least 0.9, where 1 is the maximum); conditions: HepG2 Attagene TRANS reporter, LXRa transactivation
In short: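 Read-out: reporter transcript levels by RT-PCR plus capillary electrophoresis, fluorescence intensity. Transiently transfected HepG2, exogenous NR-GAL4 chimera, GAL4-UAS reporters; 24 h compound exposure. Activity = increase over DMSO negative control.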

[4] = molecular target: Oxysterols receptor LXR-beta (Homo sapiens) (UniProt P55055); test: ATG_LXRb_TRANS: Attagene TRANS-FACTORIAL HepG2 Assay for human Liver X Receptor beta (LXRb) (AID 2282981; active = hit-call score of the fitted dose curve at least 0.9, where 1 is the maximum); conditions: HepG2 Attagene TRANS GAL4-LXRb reporter, mRNA
In short: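 HepG2 cells transiently transfected with multiple reporter transcription units carrying chimeric NR-Gal4 proteins acting on GAL4-UAS reporters; compound exposure 24 h. Reporter mRNA quantified by RT-PCR, 6-FAM labelling, HpaI digestion and capillary electrophoresis; gain of signal versus DMSO.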

[5] = molecular target: Hepatocyte nuclear factor 4-alpha (Homo sapiens) (UniProt P41235); test: ATG_HNF4a_TRANS: Attagene TRANS-FACTORIAL HepG2 Assay for human Hepatocyte Nuclear Factor 4 alpha (HNF4a) (AID 2282982; active = hit-call score of the fitted dose curve at least 0.9, where 1 is the maximum); conditions: HepG2 HNF4a transactivation reporter, mRNA readout
In short: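 HepG2 cells transiently transfected with multiplexed GAL4-UAS reporter units responsive to chimeric NR-GAL4 proteins; compound exposure 24 h. Reporter mRNA quantified by RT-PCR, 6-FAM labelling, HpaI digestion and capillary electrophoresis; gain of signal versus DMSO baseline.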

[6] = ATG_M_06_TRANS: Attagene TRANS-FACTORIAL HepG2 Assay for M06 Transcription Factor (Internal Marker) (AID 2282983; active = hit-call score of the fitted dose curve at least 0.9, where 1 is the maximum); conditions: HepG2 Attagene TRANS M06 internal marker reporter
In short: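 After a 24 h chemical treatment of transfected HepG2, RNA underwent DNase I treatment, reverse transcription and reporter-specific PCR; labelled, HpaI-digested products were sized by capillary electrophoresis. Signal increase relative to DMSO defined activity.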

[7] = ATG_M_32_TRANS: Attagene TRANS-FACTORIAL HepG2 Assay for M32 Transcription Factor (Internal Marker) (AID 2282984; active = hit-call score of the fitted dose curve at least 0.9, where 1 is the maximum;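 note: transcript level of a background control reporter unit measured by RT-PCR and capillary electrophoresis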); conditions: HepG2 Attagene TRANS M32 internal marker reporter
In short: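 HepG2 cells transiently transfected with multiple GAL4-UAS reporter transcription units, dosed for 24 hours; reporter mRNA quantified by RT-PCR, 6-FAM primer extension, HpaI digestion and capillary electrophoresis. Gain-of-signal fitted versus DMSO baseline; internal background-control marker.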

[8] = molecular target: Nuclear receptor subfamily 4 group A member 2 (Homo sapiens) (UniProt P43354); test: ATG_NURR1_TRANS: Attagene TRANS-FACTORIAL HepG2 Assay for human Nuclear Receptor Related Protein 1 (NURR1) (AID 2282985; active = hit-call score of the fitted dose curve at least 0.9, where 1 is the maximum); conditions: HepG2 Attagene TRANS reporter, mRNA readout
In short: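 HepG2 cells transiently transfected with GAL4-UAS reporter units and chimeric NR-Gal4 constructs; chemical exposure 24 h. Reporter mRNA quantified by RT-PCR, fluorescent labelling and capillary electrophoresis; gain of signal fitted relative to DMSO baseline.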

[9] = molecular target: Transcriptional activator Myb (Homo sapiens) (UniProt P10242); test: ATG_Myb_CIS: Attagene CIS-FACTORIAL HepG2 Assay for human Myeloblastosis (Myb) Proto-Oncogene Transcription Factor (AID 2282986); conditions: HepG2 Attagene CIS-FACTORIAL Myb reporter transcription; actives raise or lower the signal
In short: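 In this HepG2 transient-transfection format, cis-regulated reporter mRNA is quantified 24 h post-dosing by RT-PCR with capillary electrophoresis, fitted bidirectionally to DMSO baseline.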

[10] = molecular target: Nuclear respiratory factor 1 (Homo sapiens) (UniProt Q16656); test: ATG_NRF1_CIS: Attagene CIS-FACTORIAL HepG2 Assay for human Nuclear Respiratory Factor 1 (NRF1) Orphan Gene (AID 2282987); conditions: HepG2 NRF1 cis-element reporter, Attagene multiplex; actives raise or lower the signal
In short: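 Using DMSO as baseline, gain- or loss-of-signal was fitted for reporter mRNA levels in HepG2 cells transiently transfected with cis-regulated reporter units. Samples were taken 24 h after dosing and read by RT-PCR with capillary electrophoresis.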

[11] = ATG_NFI_CIS: Attagene CIS-FACTORIAL HepG2 Assay for human Nuclear Factor I (NFI) (AID 2282989); conditions: HepG2 cis-regulatory reporter, NFI response element transcription; actives raise or lower the signal
In short: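 Reporter transcripts were measured by RT-PCR with fluorescent primer extension and capillary electrophoresis 24 h post-treatment. HepG2 cells carried transiently transfected cis-regulated reporter constructs reporting endogenous factor activity; gain or loss fitted against DMSO baseline.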

[12] = molecular target: Myc proto-oncogene protein (Homo sapiens) (UniProt P01106); test: ATG_Myc_CIS: Attagene CIS-FACTORIAL HepG2 Assay for human Myelocytomatosis (Myc) Proto-Oncogene Transcription Factor (AID 2282990); conditions: HepG2, Attagene cis-reporter transcription factor activity; actives raise or lower the signal
In short: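 DMSO-normalised, bidirectionally fitted reporter mRNA signal. HepG2 cells transfected with cis reporter constructs, treated 24 h; transcripts detected by RT-PCR, 6-FAM primer extension and CE.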

[13] = ATG_NF_kB_CIS: Attagene CIS-FACTORIAL HepG2 Assay for human Nuclear Factor Kappa B (NF-kB) (AID 2282991); conditions: HepG2 Attagene cis-factorial NF-kB reporter mRNA; actives raise or lower the signal
In short: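 Endpoint from a 52-component multiplexed HepG2 reporter panel: cis-regulated transcription units transiently transfected, 24 h dosing, reporter mRNA quantified by RT-PCR and capillary electrophoresis, scored as increase or decrease against DMSO.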

[14] = ATG_Oct_MLP_CIS: Attagene CIS-FACTORIAL HepG2 Assay for human Octamer-Binding Transcription Factor (Oct) (AID 2282993); conditions: HepG2 Attagene cis-factorial Oct reporter, mRNA; actives raise or lower the signal
In short: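 Readout is reporter transcript level from RT-PCR with fluorescent primer extension and capillary electrophoresis, fitted in both directions against DMSO. Transfected HepG2 reporter units report endogenous factor activity after 24 h dosing.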

[15] = molecular target: Cellular tumor antigen p53 (Homo sapiens) (UniProt P04637); test: ATG_p53_CIS: Attagene CIS-FACTORIAL HepG2 Assay for human p53 Transcription Factor (AID 2282994); conditions: HepG2 p53 cis-element reporter, Attagene mRNA; actives raise or lower the signal
In short: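 Using HepG2 hepatoma cells carrying cis-acting multiplexed reporters, mRNA induction is detected after a 24 h exposure. Gain- and loss-of-signal responses are fitted relative to DMSO-treated cells.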

[16] = BSK_3C_TissueFactor: BioMAP Diversity Plus: 3C Assay for Tissue Factor Biomarker Activity (AID 2282997); conditions: BioMAP 3C HUVEC, tissue factor biomarker readout; actives raise or lower the signal
In short: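 Human vascular primary cells (umbilical vein endothelium) received test chemical; Tissue Factor was determined by ELISA at 24 h, and both gain and loss of signal versus DMSO were fitted.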

[17] = BSK_3C_uPAR: BioMAP Diversity Plus: 3C Assay for Urokinase-type plasminogen activator receptor (uPAR) Biomarker Activity (AID 2282998); conditions: BioMAP 3C HUVEC, uPAR biomarker ELISA; actives raise or lower the signal
In short: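 Cell-surface uPAR on HUVEC (3C system) read by ELISA at 24 h post-treatment, with DMSO as baseline and fitting in both directions. Parallel cultures stained with SRB to flag overt cytotoxicity.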

[18] = BSK_3C_VCAM1: BioMAP Diversity Plus: 3C Assay for Vascular cell adhesion molecule 1 (VCAM1) Biomarker Activity (AID 2282999); conditions: BioMAP 3C HUVEC, VCAM1 ELISA, cytokine-stimulated; actives raise or lower the signal
In short: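 Human umbilical vein endothelial cells were dosed with compound for 24 h, after which cell-surface VCAM-1 was quantified by ELISA. Bidirectional curve fitting used DMSO as negative control and activity baseline.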

[19] = molecular target: Estrogen-related receptor gamma (Homo sapiens) (UniProt P62508); test: ATG_ERRg_TRANS: Attagene TRANS-FACTORIAL HepG2 Assay for human Estrogen-Related Receptor gamma (ERRg) (AID 2282977; active = hit-call score of the fitted dose curve at least 0.9, where 1 is the maximum;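 note: hits increase reporter signal over DMSO so potencies reflect activators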); conditions: HepG2 Attagene TRANS reporter, ERRg transactivation
In short: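 Transient HepG2 transfectants, 24 h compound exposure, GAL4-UAS reporter mRNA by RT-PCR/6-FAM labelling/capillary electrophoresis; positive direction vs DMSO.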

[20] = ATG_NRF2_ARE_CIS: Attagene CIS-FACTORIAL HepG2 Assay for human Nuclear Factor Erythroid 2 Related Factor 2 (NFR2) response to Antioxidant Response Elements (ARE) (AID 2282992); conditions: HepG2 Attagene ARE/NRF2 reporter, transcription factor activity; actives raise or lower the signal;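 for AC50: reporter mRNA level measured by RT-PCR and capillary electrophoresis fluorescence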
In short: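 Cis-factorial assay: transfected HepG2 reporter library, 24 h dosing, mRNA readout via RT-PCR/CE; DMSO-referenced bidirectional analysis.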

Oxysterols receptor LXR-alpha (Homo sapiens), sequence (Q13133 whole entry, looked up, the tested form may be a part): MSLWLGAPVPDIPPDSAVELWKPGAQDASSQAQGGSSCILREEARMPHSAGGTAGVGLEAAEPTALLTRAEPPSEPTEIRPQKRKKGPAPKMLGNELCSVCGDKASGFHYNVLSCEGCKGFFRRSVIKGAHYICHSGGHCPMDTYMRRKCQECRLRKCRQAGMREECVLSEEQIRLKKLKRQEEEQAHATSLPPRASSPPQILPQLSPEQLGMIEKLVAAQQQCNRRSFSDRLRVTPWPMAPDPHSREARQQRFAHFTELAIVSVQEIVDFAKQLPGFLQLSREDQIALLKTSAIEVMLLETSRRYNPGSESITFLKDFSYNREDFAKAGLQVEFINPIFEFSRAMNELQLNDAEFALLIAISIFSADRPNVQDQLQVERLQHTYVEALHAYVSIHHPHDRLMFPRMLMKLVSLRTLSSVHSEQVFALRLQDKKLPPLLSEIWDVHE
Cellular tumor antigen p53 (Homo sapiens), sequence (P04637 whole entry, looked up): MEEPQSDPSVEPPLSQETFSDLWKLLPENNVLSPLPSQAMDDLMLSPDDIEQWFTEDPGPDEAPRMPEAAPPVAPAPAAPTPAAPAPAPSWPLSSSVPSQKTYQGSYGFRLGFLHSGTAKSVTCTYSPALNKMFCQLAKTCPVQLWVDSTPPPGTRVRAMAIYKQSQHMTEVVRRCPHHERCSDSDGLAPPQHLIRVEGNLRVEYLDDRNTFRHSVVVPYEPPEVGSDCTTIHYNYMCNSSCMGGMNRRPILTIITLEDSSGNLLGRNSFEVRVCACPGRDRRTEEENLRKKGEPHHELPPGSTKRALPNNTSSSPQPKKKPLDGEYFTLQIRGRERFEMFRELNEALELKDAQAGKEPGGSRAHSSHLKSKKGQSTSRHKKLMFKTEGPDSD
Estrogen-related receptor gamma (Homo sapiens), sequence (P62508 whole entry, looked up, the tested form may be a part): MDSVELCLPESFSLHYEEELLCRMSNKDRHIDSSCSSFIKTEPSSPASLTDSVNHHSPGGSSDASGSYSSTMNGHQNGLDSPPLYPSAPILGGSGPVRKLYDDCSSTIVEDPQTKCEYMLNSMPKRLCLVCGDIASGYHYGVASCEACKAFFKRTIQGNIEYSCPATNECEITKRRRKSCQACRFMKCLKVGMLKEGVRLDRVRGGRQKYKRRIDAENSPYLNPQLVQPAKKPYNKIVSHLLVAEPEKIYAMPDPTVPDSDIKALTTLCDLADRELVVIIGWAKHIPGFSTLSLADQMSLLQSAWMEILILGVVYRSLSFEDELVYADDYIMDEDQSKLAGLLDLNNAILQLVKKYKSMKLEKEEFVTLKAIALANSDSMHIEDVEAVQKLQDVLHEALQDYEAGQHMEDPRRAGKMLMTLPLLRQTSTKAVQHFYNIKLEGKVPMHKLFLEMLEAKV
Bile acid receptor (Homo sapiens), sequence (Q96RI1 whole entry, looked up, the tested form may be a part): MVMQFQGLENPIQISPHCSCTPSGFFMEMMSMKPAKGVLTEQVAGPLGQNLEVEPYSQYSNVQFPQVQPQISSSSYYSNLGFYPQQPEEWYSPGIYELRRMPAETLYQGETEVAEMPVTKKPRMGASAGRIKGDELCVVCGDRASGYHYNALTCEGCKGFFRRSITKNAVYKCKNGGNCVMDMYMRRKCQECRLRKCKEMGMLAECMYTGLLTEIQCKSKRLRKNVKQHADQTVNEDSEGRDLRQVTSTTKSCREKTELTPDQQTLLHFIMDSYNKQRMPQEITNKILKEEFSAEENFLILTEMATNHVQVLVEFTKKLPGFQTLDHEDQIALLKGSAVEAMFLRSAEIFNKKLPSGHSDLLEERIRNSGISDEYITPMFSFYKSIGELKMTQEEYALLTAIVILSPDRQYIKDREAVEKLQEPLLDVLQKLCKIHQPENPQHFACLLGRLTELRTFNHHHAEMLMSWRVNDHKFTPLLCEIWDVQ
Glucocorticoid receptor (Homo sapiens), sequence (P04150 whole entry, looked up, the tested form may be a part): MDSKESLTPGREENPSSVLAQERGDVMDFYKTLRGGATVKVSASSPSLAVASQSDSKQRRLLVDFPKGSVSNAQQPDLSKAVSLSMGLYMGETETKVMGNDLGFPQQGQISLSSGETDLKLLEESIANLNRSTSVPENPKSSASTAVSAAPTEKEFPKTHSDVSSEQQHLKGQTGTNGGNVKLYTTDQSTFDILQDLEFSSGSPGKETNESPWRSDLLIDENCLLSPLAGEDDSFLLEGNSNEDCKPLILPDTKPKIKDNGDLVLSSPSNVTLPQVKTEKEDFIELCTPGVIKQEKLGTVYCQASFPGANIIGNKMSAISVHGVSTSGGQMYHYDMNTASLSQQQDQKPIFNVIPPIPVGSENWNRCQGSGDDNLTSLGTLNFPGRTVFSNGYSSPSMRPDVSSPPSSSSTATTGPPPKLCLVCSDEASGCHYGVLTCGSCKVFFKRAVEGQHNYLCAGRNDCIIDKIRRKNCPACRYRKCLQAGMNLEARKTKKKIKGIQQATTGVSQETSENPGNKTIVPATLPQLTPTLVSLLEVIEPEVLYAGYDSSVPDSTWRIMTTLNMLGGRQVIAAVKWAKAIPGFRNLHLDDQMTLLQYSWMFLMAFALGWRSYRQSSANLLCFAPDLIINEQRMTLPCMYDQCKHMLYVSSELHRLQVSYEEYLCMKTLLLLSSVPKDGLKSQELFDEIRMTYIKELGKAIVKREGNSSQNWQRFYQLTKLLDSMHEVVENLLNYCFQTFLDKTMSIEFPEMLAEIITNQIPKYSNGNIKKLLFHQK
Oxysterols receptor LXR-beta (Homo sapiens), sequence (P55055 whole entry, looked up, the tested form may be a part): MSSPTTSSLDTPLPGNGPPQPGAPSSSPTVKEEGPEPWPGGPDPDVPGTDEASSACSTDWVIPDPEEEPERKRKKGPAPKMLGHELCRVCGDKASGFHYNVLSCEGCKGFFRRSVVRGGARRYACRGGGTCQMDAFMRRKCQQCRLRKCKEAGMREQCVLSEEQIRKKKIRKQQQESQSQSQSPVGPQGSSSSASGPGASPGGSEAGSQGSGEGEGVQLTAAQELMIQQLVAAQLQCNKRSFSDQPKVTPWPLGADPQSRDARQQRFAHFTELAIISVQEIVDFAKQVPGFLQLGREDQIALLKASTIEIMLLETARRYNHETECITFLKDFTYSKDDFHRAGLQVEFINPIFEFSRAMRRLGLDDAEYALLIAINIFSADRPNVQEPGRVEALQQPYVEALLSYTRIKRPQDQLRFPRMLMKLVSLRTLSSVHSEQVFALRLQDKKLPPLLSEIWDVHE
Nuclear respiratory factor 1 (Homo sapiens), sequence (Q16656 whole entry, looked up): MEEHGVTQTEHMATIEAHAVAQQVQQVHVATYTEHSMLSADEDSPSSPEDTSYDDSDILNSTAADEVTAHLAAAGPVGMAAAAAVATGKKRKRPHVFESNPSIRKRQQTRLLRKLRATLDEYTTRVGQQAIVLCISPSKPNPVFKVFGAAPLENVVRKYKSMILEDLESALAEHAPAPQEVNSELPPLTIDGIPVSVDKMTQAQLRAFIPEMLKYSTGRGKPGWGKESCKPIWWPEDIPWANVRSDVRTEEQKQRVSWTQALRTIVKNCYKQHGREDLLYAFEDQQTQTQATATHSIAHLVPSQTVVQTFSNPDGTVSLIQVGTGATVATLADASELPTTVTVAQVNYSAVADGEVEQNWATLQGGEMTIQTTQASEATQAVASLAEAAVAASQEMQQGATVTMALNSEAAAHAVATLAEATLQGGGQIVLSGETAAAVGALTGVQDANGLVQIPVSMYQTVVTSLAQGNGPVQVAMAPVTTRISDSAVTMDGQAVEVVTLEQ
Myc proto-oncogene protein (Homo sapiens), sequence (P01106 whole entry, looked up): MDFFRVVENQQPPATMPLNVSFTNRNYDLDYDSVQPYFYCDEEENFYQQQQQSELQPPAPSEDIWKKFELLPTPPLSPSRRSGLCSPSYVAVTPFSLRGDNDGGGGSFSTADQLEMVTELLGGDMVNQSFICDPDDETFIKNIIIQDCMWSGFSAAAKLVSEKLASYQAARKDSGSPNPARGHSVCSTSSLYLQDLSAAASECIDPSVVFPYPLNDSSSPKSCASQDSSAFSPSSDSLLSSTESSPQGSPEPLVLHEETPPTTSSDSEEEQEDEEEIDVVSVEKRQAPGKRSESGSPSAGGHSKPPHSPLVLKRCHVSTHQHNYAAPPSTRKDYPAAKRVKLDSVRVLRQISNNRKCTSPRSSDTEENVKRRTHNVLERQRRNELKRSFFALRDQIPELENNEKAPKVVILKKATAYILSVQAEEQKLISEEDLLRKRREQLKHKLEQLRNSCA
Hepatocyte nuclear factor 4-alpha (Homo sapiens), sequence (P41235 whole entry, looked up, the tested form may be a part): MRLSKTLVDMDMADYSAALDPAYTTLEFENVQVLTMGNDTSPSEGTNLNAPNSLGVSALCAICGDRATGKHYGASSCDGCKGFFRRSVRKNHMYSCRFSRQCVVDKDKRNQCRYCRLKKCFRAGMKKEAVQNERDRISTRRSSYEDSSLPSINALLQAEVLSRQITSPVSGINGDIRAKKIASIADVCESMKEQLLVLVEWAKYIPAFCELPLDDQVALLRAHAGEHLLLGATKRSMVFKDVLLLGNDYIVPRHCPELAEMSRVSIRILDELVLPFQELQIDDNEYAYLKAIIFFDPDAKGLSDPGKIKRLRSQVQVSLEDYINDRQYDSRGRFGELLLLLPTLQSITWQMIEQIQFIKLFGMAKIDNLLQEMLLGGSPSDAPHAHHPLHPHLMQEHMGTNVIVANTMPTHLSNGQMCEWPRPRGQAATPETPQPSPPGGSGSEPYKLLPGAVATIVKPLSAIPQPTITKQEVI

C[Si](Cl)(Cl)CCC(F)(F)C(F)(F)C(F)(F)C(F)(F)C(F)(F)C(F)(F)F
outcome [1]: inactive
outcome [2]: inactive
outcome [3]: inactive
outcome [4]: inactive
outcome [5]: inactive
outcome [6]: inactive
outcome [7]: inactive
outcome [8]: inactive
outcome [9]: inactive
outcome [10]: inactive
outcome [11]: inactive
outcome [12]: inactive
outcome [13]: inactive
outcome [14]: inactive
outcome [15]: inactive
outcome [16]: inactive
outcome [17]: inactive
outcome [18]: inactive

CCOC(=O)CC(=O)C(F)(F)C(F)(F)F
outcome [19]: inactive
outcome [1]: inactive
outcome [2]: inactive
outcome [3]: inactive
outcome [4]: inactive
outcome [5]: inactive
outcome [8]: inactive
outcome [9]: inactive
outcome [10]: inactive
outcome [11]: inactive
outcome [13]: inactive
outcome [20]: inactive
outcome [14]: inactive
outcome [15]: inactive
outcome [16]: inactive
outcome [17]: inactive
outcome [18]: inactive

OCCCCl
outcome [19]: inactive
outcome [1]: inactive
outcome [6]: inactive
outcome [7]: inactive
outcome [8]: inactive
outcome [9]: inactive
outcome [10]: inactive
outcome [11]: inactive
outcome [12]: inactive
outcome [13]: inactive
outcome [14]: inactive
outcome [15]: inactive

NC(=O)C(F)(F)C(F)(F)C(F)(F)F
outcome [19]: inactive
outcome [1]: inactive
outcome [2]: inactive
outcome [4]: inactive
outcome [5]: inactive
outcome [6]: inactive
outcome [8]: inactive
outcome [9]: inactive
outcome [10]: inactive
outcome [11]: inactive
outcome [12]: inactive
outcome [13]: inactive
outcome [20]: inactive
outcome [14]: inactive
outcome [15]: inactive
outcome [16]: inactive
outcome [17]: inactive
outcome [18]: inactive

CN1CN(C)CN(C)C1
outcome [19]: inactive
outcome [2]: inactive
outcome [4]: inactive
outcome [6]: inactive
outcome [7]: inactive
outcome [8]: inactive
outcome [9]: inactive
outcome [10]: inactive
outcome [11]: inactive
outcome [12]: inactive
outcome [13]: inactive
outcome [20]: inactive
AC50 [14]: 165 µM (active)
outcome [15]: inactive

CCOC(=O)CCC(C)=O
outcome [19]: inactive
outcome [2]: inactive
outcome [3]: inactive
outcome [4]: inactive
outcome [7]: inactive
outcome [9]: inactive
outcome [10]: inactive
outcome [11]: inactive
outcome [12]: inactive
outcome [13]: inactive
outcome [14]: inactive
outcome [15]: inactive

FC(F)(F)C(F)(F)C(F)(F)C(F)(F)C(F)(F)C(F)(F)C(F)(F)CCI
outcome [1]: inactive
outcome [2]: inactive
outcome [3]: inactive
outcome [4]: inactive
outcome [5]: inactive
outcome [6]: inactive
outcome [7]: inactive
outcome [8]: inactive
outcome [9]: inactive
outcome [10]: inactive
outcome [11]: inactive
outcome [12]: inactive
outcome [13]: inactive
AC50 [20]: 30.6 µM (active)
outcome [14]: inactive
outcome [15]: inactive
outcome [16]: inactive
outcome [17]: inactive
outcome [18]: inactive

C=CC(=O)OCC(F)(F)C(F)(F)C(F)(F)COC(=O)C=C
outcome [19]: inactive
outcome [1]: inactive
outcome [2]: inactive
outcome [4]: inactive
outcome [5]: inactive
outcome [6]: inactive
outcome [8]: inactive
outcome [9]: inactive
outcome [10]: inactive
outcome [11]: inactive
outcome [12]: inactive
AC50 [13]: 15.9 µM (active)
AC50 [20]: 12.7 µM (active)
AC50 [14]: 10.9 µM (active)
AC50 [15]: 78.8 µM (active)
AC50 [16]: 23.3 µM (active) and 14.6 µM (active)
AC50 [17]: 30 µM (active) and 48.5 µM (active)
AC50 [18]: 15.6 µM (active) and 20.5 µM (active)
